Shown are actives, neighbours in structure and some others; about 3.1% of the full set was active somewhere.
MBD2 inh = MBD2-methylated oligo binding inhibition; TR-FRET, MBD2 binding to methylated oligonucleotide; inhibition, % at 4.4 µM; 370,000 compounds, 0.31% hits; AID 686964; in the data active means inhibition above about 13%
proKLK7 act = proKLK7 (human) activation, primary screen. activation, % at 7 µM. AID 652039. P49862. purified proKLK7, EDANS-DABCYL substrate fluorescence; 100% is mature enzyme control, 0% vehicle. 370,000 compounds, 0.9% hits;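 active means activation above the mean of all tested compounds plus 3 SD, computed per campaign excluding outliers beyond control limits, cut at about 13% in these data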
UHRF1 binding = human UHRF1 methylated DNA binding inhibitors | inhibition, % at 4.4 µM | Q96T88 | UHRF1 binding to methylated oligo, TR-FRET | AID 687016 | 370,000 compounds, 0.75% hits; in the data active means inhibition above about 21%;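 further: UHRF1 SRA domain binding a hemimethylated CpG hairpin DNA probe; 0% = median of test compound wells and 100% = reference inhibitor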
Neddylation inh = inhibitors of human cullin neddylation; P61081+Q13564; AID 651699; TR-FRET cullin neddylation, biochemical; calls only at 25 µM; 360,000 compounds, 0.58% hits; in the data active means inhibition above about 36%
LEDGF integ inh = blocks HIV-1 LEDGF/p75-dependent DNA integration; TR-FRET IN-LEDGF/p75 DNA integration, Eu/Cy5; inhibition, % at 3.7 µM; 370,000 compounds, 0.64% hits; AID 743269;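 active means inhibition above the screen-wide mean plus 3 SD, cut at about 13% in these data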;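 further: signal is the Cy5 over europium emission ratio at 671 and 618 nm; 0% = plate median of compound wells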
Rin1 Abl inh = blocks binding of human Rin1 to Abl | P00519+Q13671 | TR-FRET Rin1/Abl binding, biochemical | inhibition, % at 7.35 µM | 360,000 compounds, 0.4% hits; in the data active means inhibition above about 5%, passing the limit was not always enough
Target sequence (P00519 whole entry, looked up): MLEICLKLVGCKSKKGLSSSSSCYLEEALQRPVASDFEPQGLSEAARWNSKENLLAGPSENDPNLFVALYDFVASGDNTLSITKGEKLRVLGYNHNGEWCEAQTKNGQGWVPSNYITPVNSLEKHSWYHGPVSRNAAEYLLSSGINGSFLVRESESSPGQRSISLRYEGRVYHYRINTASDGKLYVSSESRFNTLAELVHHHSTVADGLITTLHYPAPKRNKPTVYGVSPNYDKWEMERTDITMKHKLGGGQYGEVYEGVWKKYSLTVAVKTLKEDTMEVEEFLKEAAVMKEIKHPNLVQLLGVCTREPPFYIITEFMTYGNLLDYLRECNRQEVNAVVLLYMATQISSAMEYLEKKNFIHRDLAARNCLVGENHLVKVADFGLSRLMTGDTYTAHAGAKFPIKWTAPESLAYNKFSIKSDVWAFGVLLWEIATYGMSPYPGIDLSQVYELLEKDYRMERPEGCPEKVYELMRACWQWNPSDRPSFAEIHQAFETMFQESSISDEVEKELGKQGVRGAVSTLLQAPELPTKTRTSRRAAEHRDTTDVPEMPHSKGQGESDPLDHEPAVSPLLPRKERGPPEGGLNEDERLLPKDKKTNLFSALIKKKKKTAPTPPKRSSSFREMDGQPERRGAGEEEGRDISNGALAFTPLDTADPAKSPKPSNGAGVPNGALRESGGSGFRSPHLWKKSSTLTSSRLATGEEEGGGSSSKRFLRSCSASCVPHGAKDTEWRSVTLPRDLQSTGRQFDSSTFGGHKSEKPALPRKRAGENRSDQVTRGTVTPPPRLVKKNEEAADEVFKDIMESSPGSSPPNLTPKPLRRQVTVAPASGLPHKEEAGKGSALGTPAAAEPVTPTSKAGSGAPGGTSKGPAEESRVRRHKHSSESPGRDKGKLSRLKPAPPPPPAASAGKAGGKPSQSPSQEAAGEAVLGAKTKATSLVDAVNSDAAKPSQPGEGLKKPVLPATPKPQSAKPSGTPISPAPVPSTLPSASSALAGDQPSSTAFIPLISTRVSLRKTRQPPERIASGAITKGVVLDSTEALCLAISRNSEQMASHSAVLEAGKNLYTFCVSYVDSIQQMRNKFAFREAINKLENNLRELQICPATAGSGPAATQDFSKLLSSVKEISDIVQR
Target sequence (Q13671 whole entry, looked up): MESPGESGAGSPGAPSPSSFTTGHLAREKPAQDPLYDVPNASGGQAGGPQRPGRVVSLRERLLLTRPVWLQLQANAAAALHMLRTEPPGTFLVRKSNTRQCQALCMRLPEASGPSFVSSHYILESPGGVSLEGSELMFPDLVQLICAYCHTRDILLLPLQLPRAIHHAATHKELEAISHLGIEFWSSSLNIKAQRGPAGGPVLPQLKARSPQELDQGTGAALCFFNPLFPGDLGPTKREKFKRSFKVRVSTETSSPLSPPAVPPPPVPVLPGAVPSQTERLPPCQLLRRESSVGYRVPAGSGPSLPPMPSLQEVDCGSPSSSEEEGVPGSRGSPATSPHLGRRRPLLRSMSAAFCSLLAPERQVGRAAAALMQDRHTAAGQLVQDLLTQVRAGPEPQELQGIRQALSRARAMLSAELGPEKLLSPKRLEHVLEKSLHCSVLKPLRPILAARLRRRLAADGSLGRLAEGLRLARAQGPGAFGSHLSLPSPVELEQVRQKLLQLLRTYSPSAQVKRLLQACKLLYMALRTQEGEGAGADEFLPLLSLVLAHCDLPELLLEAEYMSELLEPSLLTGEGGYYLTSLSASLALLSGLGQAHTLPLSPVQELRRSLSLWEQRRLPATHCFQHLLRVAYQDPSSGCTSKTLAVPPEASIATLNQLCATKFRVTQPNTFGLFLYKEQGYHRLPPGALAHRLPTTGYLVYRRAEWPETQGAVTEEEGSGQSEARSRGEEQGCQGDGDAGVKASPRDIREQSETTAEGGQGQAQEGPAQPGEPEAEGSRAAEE
* hit, by the source's call; i = inactive; x = no result given; + = active, no number.

SMILES	MBD2 inh	proKLK7 act	UHRF1 binding	Neddylation inh	LEDGF integ inh	Rin1 Abl inh
COC(=O)[C@]12CCCCC=C1N(Cc1ccco1)C(=O)[C@H](CC(=O)N1CCOCC1)C2	0.9	0.4	-1.4	i	0.4	x
CCOC(=O)CC[C@@]1(C(=O)OCC)C[C@@H](CC(=O)NCc2ccc(C)o2)C(=O)N2CCCC=C21	4.3	-0.4	0.1	x	-3.4	x
COc1ccc(C2Nc3ccccc3C(=O)N2Cc2ccccc2)cc1COc1ccc(NC(C)=O)cc1 (stereo not drawn)	1.4	x	-2.4	x	-0.9	x
O=C(N/N=C/c1ccc(Cl)cc1)C(=O)N1CCCCCC1	-0.5	0.3	27.1*	i	-0.4	-0.9
CN(Cc1ccccc1)C(=O)C1CCC(CNS(=O)(=O)c2cccc3cccnc23)CC1 (stereo not drawn)	3.8	0.0	31.8*	i	-1.0	2.4
CCc1nnc(NC(=O)c2ccc(-c3ccc(Cl)cc3)o2)s1	3.0	0.0	-1.6	i	1.0	-1.7
COc1cc(C2NC(C(=O)O)Cc3c2[nH]c2ccccc32)cc(OC)c1OC (stereo not drawn)	0.2	0.8	3.5	i	-0.7	2.8
Cc1cc(=O)oc2c(C)c(OCC(=O)N3CCC(C(=O)O)CC3)ccc12	2.8	2.1	-0.7	i	-0.5	-3.6
COc1cc(CNC(=O)c2ccccc2NC(=O)C2=C(C)OCCS2)cc(OC)c1OC	3.6	0.1	1.0	i	-0.3	1.8
O=c1cc(Cl)nc2ccccn12	-5.4	1.6	-1.5	i	-4.0	-4.2
COc1ccc(-c2ccc(SCC(=O)Nc3nccs3)nn2)cc1OC	3.7	0.1	21.1*	i	3.7	-1.0
CCOc1ccc(NC(=O)c2cc3cc4ccc(OC)cc4nc3o2)cc1	0.9	0.0	-0.7	x	-0.7	2.1
COc1ccc(Cn2cc(CN3CC(N4CCN(CCN(C)C)CC4)CS3(=O)=O)nn2)cc1 (stereo not drawn)	11.0	-0.5	18.0	i	-3.5	x
CCOC(=O)C(C)Oc1cc(Cl)c(C=O)cc1OC (stereo not drawn)	-1.2	-0.7	62.3*	i	2.1	-0.5
O=C(C1CC1)N1CCc2sccc2C1c1ccc(Cl)cc1 (stereo not drawn)	3.7	0.4	50.7*	i	5.3	2.5
CCSC1=N/C(=C\c2ccccc2)C(=O)N1c1ccc(OC)cc1	1.4	0.2	7.1	x	1.9	0.3
COc1ccc2[nH]c3c(c2c1)CCN1C(=O)C(CC(=O)NCCCn2ccnc2)C[C@H](C(=O)N2CCCCC2)[C@@]31CCc1ccccc1 (stereo partly drawn)	-0.2	0.9	-0.7	i	-5.2	-2.3
CCOc1ccccc1OCC(=O)Nc1ccc(S(=O)(=O)N(C)C)cc1	-6.0	-0.4	47.1*	i	1.3	3.1
CCOC(=O)C1CCN(C(=O)C(C)Sc2ccc(Cl)cc2)CC1 (stereo not drawn)	8.6	-0.2	23.4*	i	6.7	1.3
Cc1ccc(C(=O)Nc2ccc(N3CCN(C(=O)c4ccco4)CC3)cc2)cc1	2.4	0.5	4.9	i	-5.0	2.2
COc1ccc2nccnc2c1[N+](=O)[O-]	-5.8	0.0	30.3*	i	4.6	0.5
O=C(/C=C/c1ccccc1)N1CCN(S(=O)(=O)c2ccc(F)cc2)CC1	3.8	0.0	-0.3	i	2.3	-1.0
CCN(CC)C(=O)[C@H]1C[C@H](CC(=O)NCCCN(C)C)C(=O)N2CCc3c([nH]c4cc(CCC(=O)N(C)C)ccc34)[C@]12C	1.8	0.3	6.9	i	-5.9	-2.1
N=C1S/C(=C\c2ccc(-c3ccccc3C(=O)O)o2)C(=O)N1c1ccc2c(c1)OCO2	6.8	0.5	23.4*	i	-1.1	1.1
COc1ccccc1/C=N/NC(=O)c1ccccc1NS(=O)(=O)c1ccc(C)cc1	-0.2	0.1	1.6	+	-1.8	2.0
SMILES	MBD2 inh	proKLK7 act	UHRF1 binding	Neddylation inh	LEDGF integ inh	Rin1 Abl inh
CCOC(=O)C(=O)Nc1cc(C)on1	6.7	-0.9	22.2*	i	7.9	2.8
N#CCCn1c(-c2nonc2NC(=O)c2ccccc2Cl)nc2ccccc21	-1.6	-0.8	3.3	i	0.8	2.9
O=C(Nc1cccc2nsnc12)c1cccnc1	0.8	2.4	55.1*	i	-3.9	-2.0
COC(=O)c1cc(OC)c(OC)cc1NCC(=O)Nc1ccc(C)cc1	8.0	-0.5	1.8	+	-5.2	1.1
Cc1ccc(-c2cc(C(=O)N(C)CC(=O)Nc3ccccc3Br)c3ccccc3n2)o1	-5.2	1.5	-2.6	x	2.8	0.1
CCc1ccc(NC(=O)NNC(=O)c2ccc3ccccc3c2O)cc1	-0.6	-2.8	0.1	x	-2.4	-2.1
C[C@@H]1CN([C@@H](C)CO)C(=O)c2cc(NC(=O)Nc3ccccc3)ccc2O[C@@H](C)CCCCO[C@H]1CN(C)C(=O)Nc1ccc(C(F)(F)F)cc1	-2.6	-0.1	0.0	i	2.5	-1.2
Cc1ccc(NC(=O)C2CCN(S(=O)(=O)c3ccc4c(c3)OCCCO4)CC2)nc1	5.5	0.1	33.7*	i	-1.0	1.5
Cc1ccccc1/C=N/Nc1ccnc2cc(Cl)ccc12	-3.2	-0.4	-4.2	i	3.7	-4.2
Cc1ccc2nc(-c3ccc(O)c(O)c3)cn2c1	-2.1	-3.4	1.4	i	23.4*	3.9
CS(=O)(=O)c1ccc(C(=O)Nc2cccc(-c3nc4ccccc4[nH]3)c2)cc1	-0.2	0.1	5.0	i	0.9	-6.8
CCOc1ccccc1C(=O)NCC(=O)NNC(=O)c1cccs1	-0.8	-0.1	21.2*	i	2.5	1.3
O=C(CN1C(=O)S/C(=C\c2ccc(-c3cc(C(=O)O)ccc3Cl)o2)C1=O)Nc1ccc2c(c1)OCO2	5.7	-0.2	16.6	i	18.4*	3.9
CCCc1c2c(cc3c(=O)cc(C(=O)OCC)oc13)CCCC2	4.0	0.7	74.4*	i	0.0	2.3
CC(=O)Oc1ccc(-c2ccc(C(=O)NCCc3ccc(S(N)(=O)=O)cc3)cc2)cc1	0.1	0.2	-0.5	i	-2.8	2.6
Cc1ccc(NC2=C/C(=N\S(=O)(=O)c3cccs3)c3ccccc3C2=O)c(C)c1	x	x	x	i	x	1.9
O=C(CN1CCN(S(=O)(=O)c2ccc(Br)cc2)CC1)c1ccc(O)c(O)c1	-4.3	0.1	0.6	i	42.0*	-2.2
CCN1C(=O)c2cccc3c(S(=O)(=O)Nc4nc(C)cs4)ccc1c23	x	x	x	i	x	-2.7
O=C(N[C@H](Cc1ccccc1)C(=O)NCCN1CCOCC1)[C@H]1O[C@@H](n2ccc(=O)[nH]c2=O)[C@H](O)[C@@H]1O	-5.5	0.5	-2.0	x	-5.4	x

High-throughput results from PubChem BioAssay.
